Test results published in PubChem BioAssay AID1645853 (Buhrlage Lab, Dana-Farber Cancer Institute and Novartis …, 2021).
Screen size: about 47,000 compounds; about 2,000 (4.3%) were called active. Rule as the data show it: active = inhibition above about 30%; inactive = the rest. Many of the other results were omitted from the sample, so actives are more common in it than they were.

Target: Ubiquitin carboxyl-terminal hydrolase 8 (Homo sapiens) (UniProt P40818)
Assay: inhibitors of human USP8 deubiquitinase (AID 1645853)
Settings: purified USP8, Ub-rhodamine cleavage fluorescence, 30 min; at 20 µM; stronger effect = higher value

Chain of Ubiquitin carboxyl-terminal hydrolase 8 (Homo sapiens) (P40818 whole entry, looked up): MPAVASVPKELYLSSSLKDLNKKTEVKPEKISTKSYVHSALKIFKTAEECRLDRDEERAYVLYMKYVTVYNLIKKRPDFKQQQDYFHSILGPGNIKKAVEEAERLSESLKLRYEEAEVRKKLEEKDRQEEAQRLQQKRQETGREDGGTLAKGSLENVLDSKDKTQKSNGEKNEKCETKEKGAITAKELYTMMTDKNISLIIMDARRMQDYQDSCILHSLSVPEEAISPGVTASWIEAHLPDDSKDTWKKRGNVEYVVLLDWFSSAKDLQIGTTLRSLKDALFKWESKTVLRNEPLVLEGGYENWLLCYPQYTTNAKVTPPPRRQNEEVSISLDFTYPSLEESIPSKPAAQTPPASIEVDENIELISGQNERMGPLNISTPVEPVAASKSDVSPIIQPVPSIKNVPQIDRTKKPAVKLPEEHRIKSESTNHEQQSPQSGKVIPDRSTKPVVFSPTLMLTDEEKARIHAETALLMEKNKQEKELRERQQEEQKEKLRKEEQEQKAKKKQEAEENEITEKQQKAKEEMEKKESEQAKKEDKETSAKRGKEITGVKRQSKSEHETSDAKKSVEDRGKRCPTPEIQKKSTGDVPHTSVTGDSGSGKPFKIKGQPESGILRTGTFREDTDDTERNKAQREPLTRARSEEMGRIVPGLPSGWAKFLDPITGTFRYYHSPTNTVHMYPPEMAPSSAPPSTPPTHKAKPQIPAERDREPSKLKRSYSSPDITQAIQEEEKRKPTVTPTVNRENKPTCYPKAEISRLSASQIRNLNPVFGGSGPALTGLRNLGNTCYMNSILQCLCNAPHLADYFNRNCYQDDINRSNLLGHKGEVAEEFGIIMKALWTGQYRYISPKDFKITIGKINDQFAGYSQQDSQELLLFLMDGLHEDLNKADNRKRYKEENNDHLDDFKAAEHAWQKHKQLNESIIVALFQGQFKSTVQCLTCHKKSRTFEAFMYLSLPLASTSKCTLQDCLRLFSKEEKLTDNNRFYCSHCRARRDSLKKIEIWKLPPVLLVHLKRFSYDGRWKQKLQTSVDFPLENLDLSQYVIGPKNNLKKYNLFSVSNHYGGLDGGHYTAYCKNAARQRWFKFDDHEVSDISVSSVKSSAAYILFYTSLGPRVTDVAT

Structure (SMILES)	inhibition
CCN(CC)c1nc2ccccc2nc1C(=O)Nc1ccc(N2CCOCC2)cc1	-1.27% (inactive)
Cc1ccc(-n2c3c(c(=O)[nH]c2=O)CN(Cc2ccco2)CN3)cc1	-10.7% (inactive)
CCc1ccc(S(=O)(=O)NCC(O)COc2ccc(OC)cc2)cc1 (stereo not given)	-1.1% (inactive)
CCN1CCn2c(-c3cnn(C)c3)cnc2C12CCN(S(=O)(=O)CC(C)C)CC2	-29.1% (inactive)
COc1ccc(N2CC(c3nnc(NC(=O)CCc4ccccc4)s3)CC2=O)cc1 (stereo not given)	43.3% (active)
Cc1cc(=O)n(CC(=O)NCc2ccccc2)c(N2CCCC2)n1	2.35% (inactive)
Cc1cc(C)c2nc3c(cc2c1)CN(Cc1ccco1)C(=O)O3	75.7% (active)
C[C@H](NC(=O)Cc1ccc(Cl)cc1)C(=O)N1CCC2(CC1)NCCc1[nH]cnc12	21.2% (inactive)
Cn1c(CC2CCN(S(=O)(=O)c3cccnc3)C2)nc2cccnc21 (stereo not given)	13.9% (inactive)
CC(=O)c1ccc(NC(=O)Cn2c(=O)n(-c3ccccc3)c3ncccc32)cc1	10.4% (inactive)
COc1ccc(NC(=O)c2cc(S(=O)(=O)N3CCCCCC3)cn2C)cc1	0.0121% (inactive)
COc1ccccc1CNC(=O)c1ccccc1N1C(=O)[C@@H]2Cc3c([nH]c4ccccc34)C(C)N2C1=O (stereo not given in full)	-25.4% (inactive)
COCCN1Cc2c(C(=O)N3CCCCC3)ncn2-c2ccccc2S1(=O)=O	-27.7% (inactive)
Cc1nc(-c2ccc(C(=O)NCc3ccc4c(c3)OCO4)cc2)cs1	7.04% (inactive)
COc1cccc(-n2c(=O)c(C(=O)NC(C)c3ccccc3)c(O)c3cccnc32)c1 (stereo not given)	81.5% (active)
CC(C)(C)n1nc(C2CC2)c(Br)c1NC(=O)c1ccccc1F	20.5% (inactive)
Cc1ccc(-c2nn(-c3ccccc3)cc2CNCc2cccnc2)cc1	-268% (inactive)
O=C(NCCc1cccnc1)c1ccn(-c2ccc3ccccn23)n1	-25.8% (inactive)
COCCn1cnc2c(-c3ccccc3)cn(CC(=O)NCc3ccccc3)c2c1=O	0.16% (inactive)
COc1ccc(-c2noc(-c3ccc(N(C)Cc4ccco4)nn3)n2)cc1	35.7% (active)

Structure (SMILES)	inhibition
COc1cccc(CNC(=O)c2ccc(-c3cncnc3)nc2)c1	-15.9% (inactive)
CSc1cccc(NC(=O)COc2ccc(C(=O)c3ccccc3)cc2)c1	-0.948% (inactive)
Cc1cc(C)n(CCC(=O)NCC2CCOCC2)n1	-2.76% (inactive)
CN1[C@@H](CCC(=O)NCc2ccc(F)cc2)CNC(=O)[C@@H]2[C@H]1CCN2CC1CC1	-6.51% (inactive)
Cn1cccc1/C(C#N)=C\c1ccc2c(c1)OCO2	76.2% (active)
O=C(CSc1nnc(-c2cccnc2)o1)N1CCN(c2ccc(F)cc2)CC1	19% (inactive)
COc1cc2c(cc1OC)C(c1cccs1)N(C(=O)c1ccc3n[nH]nc3c1)CC2 (stereo not given)	6.71% (inactive)
O=C(CSc1nnc(-c2ccncc2)o1)Nc1cccc(Cl)c1	4.92% (inactive)
Cc1ccc(Nc2nc(NCC(=O)Nc3cc(C)ccc3C)nc(Nc3ccc(C)cc3)n2)cc1	38% (active)
O=C(NCC(=O)N1CCC2(CC1)NCCc1[nH]cnc12)c1ccc(Br)cc1	18.8% (inactive)
CCOC(=O)C1=C(CN2CCN(c3ccccc3OC)CC2)NC(=O)NC1c1cccc(OC)c1OC (stereo not given)	-6.79% (inactive)
Cc1cccc(NC(=O)N2CCCC3(CCCN3C)C2)c1 (stereo not given)	-319% (inactive)
Cc1[nH]c(C)c(S(=O)(=O)NC2CC2)c1-c1nc(C2CC2)no1	-17.3% (inactive)
Clc1cc2nc(N3CCN(c4ccccn4)CC3)c3nncn3c2cc1Cl	75.6% (active)
COc1ccccc1NS(=O)(=O)c1ccc2oc(Nc3ccc(Cl)c(C(F)(F)F)c3)nc2c1	-24.6% (inactive)
COc1cc(Cl)c(NC(=O)c2cc(-c3ccccn3)n[nH]2)c(OC)c1	49.3% (active)
COc1ccccc1CNC(=O)c1ccc(Cl)c(S(=O)(=O)N2CCCC2)c1	-5.09% (inactive)
Cc1cnc(NC(=O)Cn2cnc3c2c(=O)n(C)c(=O)n3C)s1	19.6% (inactive)
O=c1c2ccccc2n(Cc2ccccc2Cl)c(=O)n1Cc1ccco1	-2.33% (inactive)
O=C(NCc1ccncc1)c1nnn(-c2ccc(F)cc2)c1-c1ccncc1	5.41% (inactive)

Structure (SMILES)	inhibition
Cc1nn(C)c(C)c1CNC(=O)c1cc2cn(C3CCCC3)cc2s1	-141% (inactive)
O=C(Cc1cccc(C(F)(F)F)c1)Nc1cccn2ncnc12	2.29% (inactive)
COc1ccccc1CNC(=O)c1ccc(-n2nc(C)c3c2CCCC3=O)cc1	1.29% (inactive)
CCN1C(=O)CCC12CCCN(S(=O)(=O)c1cccc(C)c1)CC2 (stereo not given)	-101% (inactive)
Cc1noc(C2(NC(=O)Cc3ccccc3C)CCCCC2)n1	-1.15% (inactive)
COC(=O)C1CCN(C(=O)CC[C@H]2CNC(=O)[C@@H]3[C@@H](CCN3Cc3ccc(C)cc3)N2C)CC1	35.8% (active)
COc1cccc(NC(=O)Cn2c(-c3ccccc3)nc(C)cc2=O)c1	2.3% (inactive)
O=C(CCOc1ccccc1F)Nc1ccc2c(c1)OCO2	7.17% (inactive)
O=C(Nc1ccc2oc(-c3ccccc3)nc2c1)c1cccc(-n2cnnc2)n1	3.67% (inactive)
Cc1cc(C)c2ccc(NC(=O)c3ccco3)nc2n1	-8.62% (inactive)
CN1C(=O)C2(CCN(C(=O)c3ccccc3Cl)C2)c2ccccc21 (stereo not given)	-3.42% (inactive)
O=C(CN1CCN(CC(=O)Nc2ccc3c(c2)OCO3)CC1)Nc1ccc(F)cc1	38.1% (active)
O=C(Cc1ccc(Cl)cc1)NCC(=O)Nc1nc2ccccc2[nH]1	-1.55% (inactive)
O=C(NCCC(=O)N1CCC2(CC1)NCCc1[nH]cnc12)c1ccc(-c2ccccc2)cc1	34.7% (active)
CN1C[C@H]2C[C@H](C(=O)Nc3ccc4c(c3)OCO4)[C@@H](C1)O2	6.94% (inactive)
O=C(Nc1ccccc1F)NC1CCCN(c2cc(-c3ccncc3)[nH]n2)C1 (stereo not given)	-92% (inactive)
Cc1ccc(C)c(NC(=O)c2cn(C)cc3c(=O)n(-c4ccccc4)nc2-3)c1	-13.8% (inactive)
O=C(Nc1cccnc1)[C@H]1C[C@@H]2CN(S(=O)(=O)C3CC3)C[C@H]1O2	-14% (inactive)
COc1ccc(CCNC(=O)CCCn2c(=O)c3ccccc3n(CC(=O)OCc3ccccc3)c2=O)cc1OC	1.77% (inactive)
COC(=O)c1cc2sc(Cl)cc2n1Cc1cc(=O)n2ccccc2n1	-9.48% (inactive)
